# From PubChem BioAssay (Tox21)
# Inconclusive results are not listed. Activity calls are given as the source filed them. Calls follow the shape of the dose curve; as a rule, active = well fitted cell-killing curve with a large enough effect in the repeat runs; inconclusive = weak or mixed curves, or effect the other way; inactive = flat fitted curve, though single readings scatter.
# Test: qHTS RealTime-Glo MT Cell Viability Assay in HEK293 cells - 32 hour (AID 1224868); also: top concentration of the series differs between compounds; nearly all actives have a fitted effect of over 50% in size
# Details: RealTime-Glo luminescence; series mostly up to 76.8 µM; activity change, negative = cytotoxic: at the top concentration
# How it was run: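 Cells + reagent dispensed (600 cells/well, HEK293) → 5 h at 37 C/5% CO2 → 23 nL compound in DMSO pinned → 40 h at 37 C → luminescence read at 0, 8, 16, 24, 32, 40 h.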
# % is scaled to controls: 0 for no effect and ±100 for the full control effect.
row,Compound,"activity change, negative = cytotoxic"
1,CC(C)(C)c1nnc(NS(=O)(=O)c2ccccc2)s1,4.11% [at 35.3 µM] (inactive)
2,COC(C)(C)CCCC(C)CC=O (stereo not drawn),4.44% (inactive)
3,C=CCS(=O)(=O)O,1.22% (inactive)
4,COc1c(N2C[C@@H]3CCCN[C@@H]3C2)c(F)cc2c(=O)c(C(=O)O)cn(C3CC3)c12,-1.47% [at 35.3 µM] (inactive)
5,COC(=O)c1ccc(C)cc1C1=NC(C)(C(C)C)C(=O)N1 (stereo not drawn),15.2% (inactive)
6,CS(=O)(=O)O,-0.0645% (inactive)
7,Cc1ccc(C#N)cc1,7.17% (inactive)
8,CC(C)NC(=O)NC(C)C,-0.378% (inactive)
9,CCOC(=O)[C@H](CCc1ccccc1)N[C@@H](C)C(=O)N1[C@H](C(=O)O)C[C@@H]2CCC[C@@H]21,8.49% [at 35.3 µM] (inactive)
10,COc1cc(C(=O)N2CCCCCCC2)cc(OC)c1OC,7.82% [at 35.3 µM] (inactive)
11,CO/N=C(/C(=O)N[C@@H]1C(=O)N2C(C(=O)OCOC(=O)C(C)(C)C)=C(C)CS[C@H]12)c1csc(N)n1,7.47% [at 35.3 µM] (inactive)
12,Cc1cc(O)cc2c1O[C@](C)(CCC[C@H](C)CCC[C@H](C)CCCC(C)C)CC2,6.57% [at 35.3 µM] (inactive)
13,CCOC(=O)c1c(C)n(C)c2ccc(O)cc12,-23.8% [at 35.3 µM] (inactive)
14,CCS(=O)(=O)c1ccc(OC)c(C(=O)OC)c1,6.08% [at 35.3 µM] (inactive)
15,CC1=CC(C)C(C=O)CC1 (stereo not drawn),0.209% (inactive)
16,CCOC(=O)C(=O)OCC,10.1% (inactive)
17,Cn1c(N)c(N=O)c(=O)n(C)c1=O,7.12% (inactive)
18,Cc1sccc1Br,4.55% [at 35.3 µM] (inactive)
19,CCCCCSCCCCC,-7.58% (inactive)
20,CC(=O)OCC(=O)[C@@]1(O)CCC2C3CCC4=CC(=O)CC[C@]4(C)C3[C@@H](O)C[C@@]21C (stereo partly drawn),-10.2% [at 35.3 µM] (inactive)
21,O=Cc1cccc([N+](=O)[O-])c1,3.19% (inactive)
22,CN(C(=O)c1c(O)c2ccccc2n(C)c1=O)c1ccccc1,3.62% [at 35.3 µM] (inactive)
23,CCCCOCCOCCOCCCC,3.22% (inactive)
